Screening results as filed in PubChem.
An excerpt weighted towards active compounds, which were near 4% of everything screened.
Peg3 prom inh = Peg3 promoter-driven luciferase inhibitors, primary screen, cell-based, HeLa, luciferase luminescence | inhibition, % at 20 µM | HeLa PEG-Prom luciferase reporter, overnight | 360,000 tested, 1.7% active | AID 588405, 2011;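 active means inhibition of at least 50% at 20 µM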
HIF-2a inh = HIF-2a reporter inhibitors, primary screen, luminescence, 786-0 RCC cells; 786-0 RCC cells HIF-2a reporter, luciferase luminescence, overnight; inhibition, % at 18.8 µM; 360,000 tested, 0.72% active; AID 624352, 2012;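 active means inhibition of the luminescence signal of 40% or more relative to plate controls, in a single-dose primary screen at 18.75 µM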
KKLEB tox = cytotoxicity in KKLEB CF airway cells, primary screen, cytotoxicity control for CF NF-kB inhibitor project, cell-based, uHTS, fluorescence assay plates. KKLEB CF airway cells viability, ATPlite luminescence, overnight; active compounds read low; cells stimulated with P. aeruginosa culture filtrate. activity change (cytotoxicity), % at 5 µM. 360,000 tested, 0.36% active;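 active means corrected activity change at or below -50% at 5 µM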
TROY signal inh = inhibitors of TROY-driven NF-kB signaling, primary screen, Q293 LMP1-TROYcd cells, NF-kB luciferase, uHTS; Q293 LMP1-TROYcd NF-kB luciferase reporter, 4 h; inhibition, % at 10 µM; 360,000 tested, 0.98% active; AID 1347056, 2019;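 active means compounds whose plate-normalised and pattern-corrected inhibition of the luciferase reporter signal at the single screening dose is 50% or more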
TWEAK Fn14 block = inhibitors of TWEAK-Fn14 signaling, primary screen, luciferase reporter cells, uHTS. inhibition, % at 10 µM. TWEAK-stimulated Fn14 reporter cells, luciferase luminescence, 8 h. 360,000 tested, 2% active; in the data active means inhibition above about 50%
CF NFkB inh = inhibitors of PAF-induced NF-kB signaling, primary screen, cell-based, GFP fluorescence, uHTS. inhibition, % at 5 µM. 360,000 tested, 0.86% active. KKLEB NF-kB-GFP reporter, GFP fluorescence overnight. AID 588850, 2011;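 active means at least 50% inhibition at 5 µM, scaled per plate between neutral and stimulator controls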;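 further: PAF is a Pseudomonas aeruginosa culture filtrate used as stimulus; plate controls were PAF-stimulated DMSO wells for no effect and unstimulated DMSO wells for full effect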
Active calls of the source: *; nt = no result shown.

SMILES	Peg3 prom inh	HIF-2a inh	KKLEB tox	TROY signal inh	TWEAK Fn14 block	CF NFkB inh
S=C(NCCCCN(Cc1ccc(Cl)cc1)c1ccc(Br)cn1)NCCCc1cnc[nH]1	96*	-14	-16	0	-20	14
Cc1ncc([N+](=O)[O-])n1Cc1cccc(F)c1	16	14	-3	19	70*	-1
COc1ccccc1-c1csc(NC(=O)c2ccc(N3C(=O)CCC3=O)cc2)n1	-1	1	14	36	51*	-9
CC1=NN(c2nc(N)nc(/C(C#N)=C/c3ccc([N+](=O)[O-])o3)n2)C(C)(C)C1	102*	2	-69*	-1	71*	-6
COc1ccc(C(=O)Nc2nnc(SCC(=O)NCc3ccco3)s2)c(OC)c1	-39	1	-11	43	75*	-5
N#CC1=C(N)SC(N)=C(C#N)C1c1cccc(Oc2ccccc2)c1	13	-18	-2	62*	46	7
COc1cccc(OC)c1C(=O)NCc1ccco1	-1	-1	-1	7	-13	5
O=C(Nc1nc(-c2ccccc2)cs1)c1ccc(N2CCOCC2)c([N+](=O)[O-])c1	67*	-15	-17	83*	106*	8
CCC(=O)/C=C1/Sc2ccccc2N1CC	-7	-7	13	-7	16	2
CCOc1ccc(N2CC(C(=O)Nc3nnc(C4CCCCC4)s3)CC2=O)cc1 (centres undefined)	-6	6	14	-5	3	4
COC(=O)c1c(NC(=O)c2ccc(C(=O)c3ccccc3)cc2)sc2c1CC(C)(C)NC2(C)C	94*	7	-21	0	-38	13
Cc1cc(Br)ccc1NC(=O)CN(C)C(=O)C1=COCCO1	-7	0	-2	7	-9	21
O=C(NCc1ccccc1)C1(CC2CC(c3ccccc3)=NO2)CCNCC1 (centres undefined)	-16	-3	-8	-25	-17	-9
CCN(c1ccccc1)S(=O)(=O)c1ccc(C(=O)Nc2cccc(NC(C)=O)c2)cc1	-14	-4	-40	-5	21	0
COc1cc(NC(=O)COc2ccc(-n3cnnn3)cc2)c(OC)cc1Cl	59*	14	-49	-21	-7	37
COc1cc(OC)cc(C(=O)OCC(=O)c2cc(C)n(CC3CCCO3)c2C)c1 (centres undefined)	-128	-37	-18	-9	-5	-9
CCc1ccc(C)[n+](CC(=O)c2cccs2)c1	2	15	2	-8	-4	-8
Cc1ccc2[nH]cc(C(=O)CN3CCN(C)CC3)c2c1	5	2	3	-9	-21	-1
Cc1ccc2c(c1)-c1cc(C)ccc1C2=O	-20	-17	5	-24	64*	11
COc1ccc(-n2c(-c3ccc(Br)cc3)c[n+]3c2CCC3)cc1	3	14	-19	27	23	-12
Nc1ncnc2c1ncn2[C@@H]1O[C@H](C(=O)Nc2ccc(C(=O)N3CCCCC3)cc2)[C@@H](O)[C@H]1O	2	0	-8	0	-39	5
Cc1cc(NC(=O)C2CCCN2C(=O)Nc2cccc(Cl)c2)ccc1-n1cnnn1 (centres undefined)	34	31	3	9	55*	14
Cc1nnc(NCc2n[nH]c(=O)c3ccccc23)c2ccccc12	106*	-42	4	-33	-35	-9
CC(=O)/C(C#N)=C1\NC(=O)C(Cc2ccccc2)S1 (centres undefined)	-154	-31	0	3	64*	-15
Cc1ccc(OCc2nnc(SCC(=O)Nc3sc(C)c(C)c3C#N)n2C)cc1	-15	-1	-15	-16	52*	3
SMILES	Peg3 prom inh	HIF-2a inh	KKLEB tox	TROY signal inh	TWEAK Fn14 block	CF NFkB inh
CC1CCCC(C)N1C(=O)COC(=O)CCC(=O)c1ccc(F)cc1 (centres undefined)	1	-2	4	-11	-23	-8
O=C(Nc1nc(-c2cccs2)cs1)c1ccc(S(=O)(=O)N2CCCCC2)cc1	23	-7	1	38	59*	-8
Cc1ccc(/C=N/NC(=O)CSc2nc3ccccc3c(=O)n2-c2ccccc2C)s1	51*	11	7	-22	42	-32
Cc1ccccc1CS(=O)(=O)Cc1ccc(C(=O)NCCc2ccccc2)o1	-15	-21	12	-41	0	-55
CC(=O)c1ccc(NC(=S)Nc2cccc3cnccc23)cc1	-26	-21	6	34	60*	18
CC1CCN(Cc2c(C(=O)N/N=C/c3cc(Cl)ccc3O)nnn2-c2nonc2N)CC1	76*	8	-11	15	-22	33
Cc1nn(-c2ccccc2)nc1C(=O)Nc1nnc(C(F)(F)F)s1	9	-15	7	52*	11	11
COc1ccc(C(=O)OC(C)CN2CCOCC2)cc1OC (centres undefined)	12	6	1	-6	0	-5
O=C(CCCN1C(=O)/C(=C/c2cccs2)SC1=S)Nc1cccc(O)c1	61*	14	-4	21	25	-1
CNc1nc(N)c([N+](=O)[O-])c(NC2CCCCC2)n1	28	13	-22	8	18	50
CN(c1cccc(NC(=O)c2ccc(N(C)S(=O)(=O)c3ccccc3)cc2)c1)S(C)(=O)=O	38	22	4	31	42	-3
CCN(CC)Cc1c(O)ccc2occ(C(=O)c3ccc(OC)cc3)c12	4	29	4	-4	-17	-5
CCOC(=O)CSC1=NC(=O)/C(=C\c2ccc(OC(C)=O)cc2)S1	53*	19	1	-40	-9	0
CSc1ccc(CN2CCC(CO)(Cc3ccc(Cl)cc3)CC2)cc1	73*	17	-18	26	4	2
O=C1C2C3C=CC(CC3)C2C(=O)N1c1ccccc1 (centres undefined)	8	15	2	6	-8	5
CCOC(=O)C1=C(COC(=O)CCOc2ccc(C)cc2)NC(=O)NC1C (centres undefined)	56*	-17	-13	1	15	44
O=C(NC1CCCCC1)c1ccc(-c2ccccc2)cc1	-168	-246	-3	-48	-36	-4
Cc1ccc(NC(=S)Nc2cccc3cnccc23)cc1C	-122	-144	-19	29	26	36
